In PubChem BioAssay (NCI):
The panel holds about 83,000 compounds, 20% with a hit somewhere; the sample as a whole holds those more often.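 Negative percent growth values reflect cell death: -40 means 40% of the cells present at the start died, and -100 means all died.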 Active and inactive are the calls of the source. How the source made its calls: active means growth percent below 10; inactive means the rest.

Experiments:
Assay in all cases: NCI-60 one-dose screen, 48 h (100 = growth as untreated, 0 = no growth, -100 = all killed)
Settings in all cases: 10 µM unless noted
NCI-H23 lung = tested on: NCI-H23 lung
NCI-H226 lung = tested on: NCI-H226 lung
NCI-H322M lung = tested on: NCI-H322M lung
NCI-H460 lung = tested on: NCI-H460 lung
HOP-92 NSCLC = tested on: HOP-92 NSCLC
NCI-H522 lung = tested on: NCI-H522 lung
A549/ATCC NSCLC = tested on: A549/ATCC NSCLC
786-0 renal = tested on: 786-0 renal
COLO 205 colon = tested on: COLO 205 colon

Measured: growth

CCCCN(CCCC)CC(O)c1ccc(OCc2ccccc2)c2ccccc12 (stereo unspecified)
inactive: NCI-H23 lung 61.2% | NCI-H226 lung 104% | NCI-H322M lung 90% | NCI-H460 lung 83.1% | HOP-92 NSCLC 76.6% | NCI-H522 lung 23.7% | A549/ATCC NSCLC 86.1% | 786-0 renal 84.6% | COLO 205 colon 87.9%

NC1=NC(=O)NC1(c1ccccc1)c1ccccc1
inactive: NCI-H23 lung 91.9% | NCI-H226 lung 99% | NCI-H322M lung 99.2% | NCI-H460 lung 108% | HOP-92 NSCLC 85.3% | NCI-H522 lung 95.1% | A549/ATCC NSCLC 93.3% | 786-0 renal 135% | COLO 205 colon 103%

O=C(CCNCc1ccccc1)c1ccccc1
inactive: NCI-H23 lung 106% | NCI-H226 lung 102% | NCI-H322M lung 110% | NCI-H460 lung 110% | HOP-92 NSCLC 120% | NCI-H522 lung 101% | A549/ATCC NSCLC 101% | 786-0 renal 108% | COLO 205 colon 111%

O=C(O)c1cn(C2CC2)c2cc(N3CCN(Cc4c(O)ccc5ccccc45)CC3)c(F)cc2c1=O
inactive: NCI-H23 lung 21.9% | NCI-H322M lung 22% | NCI-H522 lung 19.7% | 786-0 renal 29.5% | COLO 205 colon 27.1%
active: NCI-H226 lung 6.89% | NCI-H460 lung 5.64% | HOP-92 NSCLC -8.22% | A549/ATCC NSCLC -21.9%

O=C(Nc1ccc(Oc2ccc(F)cc2)c(Cl)c1)c1cnccn1
inactive: NCI-H23 lung 65.6% | NCI-H226 lung 74.4% | NCI-H322M lung 82.2% | NCI-H460 lung 28% | HOP-92 NSCLC 58.2% | NCI-H522 lung 54.2% | A549/ATCC NSCLC 43.7% | 786-0 renal 81% | COLO 205 colon 69.3%

O=C1Nc2ccccc2/C1=C/C(=O)c1ccc(N2CCCCC2)cc1
inactive: NCI-H23 lung 75.7% | NCI-H226 lung 86.7% | NCI-H322M lung 96.6% | NCI-H460 lung 77.9% | HOP-92 NSCLC 56.7% | NCI-H522 lung 61.7% | A549/ATCC NSCLC 95.1% | 786-0 renal 98.7% | COLO 205 colon 74.6%

Cc1ccc(-c2cc(O)c(-c3ccc(C)cc3C)cc2O)c(C)c1
inactive: NCI-H23 lung 76.7% | NCI-H226 lung 62.9% | NCI-H322M lung 106% | NCI-H460 lung 23.6% | HOP-92 NSCLC 67.7% | NCI-H522 lung 59.2% | A549/ATCC NSCLC 51.9% | 786-0 renal 60% | COLO 205 colon 91.1%

CC(C)C1=NOC(=O)C1=Cc1cn(-c2ccccc2)nc1-c1ccc(Cl)cc1
inactive: NCI-H23 lung 84.8% | NCI-H226 lung 92.6% | NCI-H322M lung 93.9% | NCI-H460 lung 85.3% | HOP-92 NSCLC 86.9% | NCI-H522 lung 80.8% | A549/ATCC NSCLC 100% | 786-0 renal 80.7% | COLO 205 colon 99.6%

Cc1ccc(-n2nc3n(/c2=N\C(=O)NS(=O)(=O)c2ccc(C)cc2)CCN3C2=NCCN2)cc1
inactive: NCI-H23 lung 106% | NCI-H226 lung 95.3% | NCI-H322M lung 105% | NCI-H460 lung 106% | HOP-92 NSCLC 104% | NCI-H522 lung 88.6% | A549/ATCC NSCLC 95.4% | 786-0 renal 99.4% | COLO 205 colon 115%

COc1ccc(NCc2cn(-c3ccc(C(=O)O)cc3)nc2-c2ccc(C(=O)O)cc2)cc1C(F)(F)F
inactive: NCI-H23 lung 99.8% | NCI-H226 lung 98.5% | NCI-H322M lung 89.1% | NCI-H460 lung 100% | HOP-92 NSCLC 66.6% | NCI-H522 lung 97.8% | A549/ATCC NSCLC 99.8% | 786-0 renal 90.4% | COLO 205 colon 111%

O=C(CCN1CCCCC1)c1ccc(Cl)cc1
inactive: NCI-H23 lung 110% | NCI-H226 lung 94.6% | NCI-H322M lung 99.9% | NCI-H460 lung 97.8% | HOP-92 NSCLC 83.1% | NCI-H522 lung 95.8% | A549/ATCC NSCLC 109% | 786-0 renal 103% | COLO 205 colon 107%

C[C@H]1[C@H](C)CC[C@]2(C(=O)O)CC[C@]3(C)C(=CC[C@@H]4[C@@]5(C)C/C(=C/c6cccnc6)[C@H](O)C(C)(C)[C@@H]5CC[C@]43C)[C@H]12
active: NCI-H226 lung -24.2% [100 µM] | NCI-H322M lung -16.4% [100 µM] | NCI-H460 lung -31.1% [100 µM] | HOP-92 NSCLC -3.06% [100 µM] | A549/ATCC NSCLC 8.85% [100 µM] | 786-0 renal 1.92% [100 µM] | COLO 205 colon -80.4% [100 µM]
inactive: NCI-H23 lung 14.3% [100 µM]

CCCCNC(=O)NS(=O)(=O)Cc1ccccc1
inactive: NCI-H23 lung 114% | NCI-H226 lung 107% | NCI-H322M lung 118% | NCI-H460 lung 111% | HOP-92 NSCLC 94.4% | NCI-H522 lung 102% | A549/ATCC NSCLC 101% | 786-0 renal 99% | COLO 205 colon 118%
